Compound activity (PubChem)
The full list was thinned out, with hits kept by preference.
Dicer inh – blocks human Dicer maturation of pre-miR-21 | Q9UPY3 | 47,000 compounds, 6% hits | z-score at 25 µM | cat-ELCCA pre-miR-21 Dicer processing, chemiluminescence; hits give high values; in the data active = z-score above about 3, passing the limit was not always enough;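 also: plate controls were vehicle for no effect and no enzyme for full effect; higher signal means more uncleaved substrate so more Dicer inhibition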
* = called active by the depositor.

SMILES	Dicer inh
CC(=O)Nc1ccc(C#N)c(C(F)(F)F)c1	5.6*
CCc1c(C(=O)OC)c2cc(O)ccc2n1Cc1ccccc1	-0.36
Cc1ccc(Cn2nc(C(=O)Nc3ccccc3)cc2C)cc1	-0.56
CC(=O)CC(c1ccc([N+](=O)[O-])cc1)c1c(OC(C)=O)c2ccccc2oc1=O (configuration not stated)	-0.15
Clc1cccc(CN2CCN(Cc3cccc(Br)c3)CC2)c1	1.3
COc1ccccc1CN1CCN(Cc2cc(Br)ccc2O)CC1	8*
CCc1ccc(CNCCc2c[nH]c3ccccc23)cc1	-0.52
CSC(=NCc1ccccc1Cl)N/C(N)=N\[N+](=O)[O-]	0.91
Cc1cccc(C)c1NC1=NC(C)(C)CS1	-4.6
c1ccc(CNCCc2c[nH]c3ccccc23)cc1	3.2*
CNC(=O)Oc1noc2ccc(Cl)cc12	-0.49
CNC(=O)Oc1cccc2cccnc12	0.15
Cc1nc2ccccc2c(=O)n1-c1cc(F)c(F)cc1F	-0.79
Cc1ccc(-n2c(C)nc3cc(Cl)ccc3c2=O)cc1Cl	-1
C/C(=N\O)C(C)(C)NCCc1c[nH]c2ccccc12	-0.77
CC(N)[C@H](O)c1ccc(O)c(O)c1 (some centres not stated)	4.1*
O=c1c2ccccc2nc(/C=C/c2ccc(O)cc2)n1-c1ccc(O)cc1	1.7
CC12CCC3(C=C1CCC1C2CCC2(C)C(O)CCC12)OCCO3 (configuration not stated)	0.81
CCC1=C[C@@H]2CN3CCc4c([nH]c5ccccc45)[C@@](C(=O)OC)(C2)[C@@H]13	-1.4
Cc1cc(NC(=O)C(Cl)(Cl)Cl)ccc1Br	1
C/C(=C\c1ccc(Cl)cc1Cl)[N+](=O)[O-]	5.3
CCOC(=O)c1c(C)n(C2CC2)c2ccc(O)cc12	3.3*
CCNCC(O)c1ccc([N+](=O)[O-])cc1 (configuration not stated)	0.31
COc1ccccc1C1CCN(c2ccc([N+](=O)[O-])c(C(F)(F)F)c2)CC1	0.23
CCCCCCn1c2ccc(C(=O)O)cc2c2cc(C(=O)O)ccc21	0.95
SMILES	Dicer inh
O=c1c2ccc(Cl)cc2[nH]c(=S)n1-c1ccc(Cl)c(Cl)c1	-1.4
COc1ccc(O)c(CN2CCN(Cc3ccc(Br)cc3)CC2)c1	5.1*
Cc1cc(CN(C)C)c(OC(=O)N(C)C)cc1C	0.46
COc1cccc(-n2c(/C=C/c3ccco3)nc3ccccc3c2=O)c1	0.91
CC1(C)CCC(C)(C)c2cc(-c3csc(CS(=O)(=O)C(C)(C)C)n3)ccc21	-1.3
CN1C2CCC1CC(=NOC(=O)C1CCCCC1)C2	0.3
CCCCCCn1c(N)c(C(=O)OCC)c2nc3ccccc3nc21	-2.6
CCC(C)n1[nH]c(=O)c2c1NC(=O)CSC2c1ccc(OC)cc1 (configuration not stated)	-0.44
CSc1ccc(CN2CCN(Cc3ccc(F)cc3)CC2)cc1	2.4
Nc1c(C(=O)NCc2ccccc2)c2nc3ccccc3nc2n1Cc1ccco1	-5.2
Cc1cc(=O)oc2cc(OC(=O)N(C)C)c(Cl)cc12	3.6*
CN1C2CCC1CC(=NOC(=O)c1ccco1)C2	-0.45
CCCc1nc(SCC(=O)c2ccc(Cl)cc2)nc(OC(=O)N(C)C)c1C	10
Oc1ccc(Br)cc1CN1CCN(Cc2ccc(F)cc2)CC1	3.3*
Cc1c(CCN)c2cccc3c2n1CCC3	3.5*
NC(N)=N/N=C/c1ccc(/C=N/N=C(N)N)cc1	-1.9
Cc1cc(C(C)(C)c2ccc(O)c(C)c2)ccc1O	1.3
O=C(CNc1ccc(-c2ccccc2)cc1)Nc1ccc(Cl)cc1C(=O)c1ccccc1Cl	-0.56
Cc1ccc(-n2c(C)nc3ccccc3c2=O)cc1	-1.1
